Source: PubChem (several laboratories)
Compounds with a hit are over-represented: about 27% of the library has one in this group of screens.
CYP2C9 inhib: blockers of cytochrome P450 2C9 activity – biochemical, luminescence, ADME assay, primary screen; P11712; AID 777, 2007; inhibition, % at 5 µM; actives 20% (n = 96,000); CYP2C9 Supersomes, luciferin-H conversion;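 active = blocking of liver enzyme CYP2C9 beyond about 50% at 5 µM, limit read from the data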
CYP2C9 activ: human CYP2C9 activators, primary screen, biochemical, luminescence. recombinant CYP2C9, luciferin-H conversion; stronger effect = higher value; factor 1 = untreated enzyme, 0 = blocked. activation factor at 5 µM. actives 1.4% (n = 96,000). AID 1024, 2008. Cytochrome P450 2C9 (Homo sapiens), P11712;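 active = activation factor of 2 or more for CYP2C9 at a 5 µM dose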
CYP2C19 inh: blockers of cytochrome P450 2C19 activity – biochemical, luminescence, ADME assay, primary screen; inhibition, % at 5 µM; CYP2C19 Supersomes, luciferin-H EGE luminescence, 30 min; actives 21% (n = 96,000); P33261;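 active = CYP2C19 inhibition above a set limit at 5 µM in the primary screen, cut at about 50% in these data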
CYP2C19 act: human CYP2C19 activators, primary screen, biochemical, luminescence. AID 1025, 2008. activation factor at 5 µM. 96,000 tested, under 10 active. recombinant CYP2C19, luciferin-H EGE luminescence; stronger effect = higher value; 0 = fully inhibited enzyme, 1 = untreated enzyme;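 active = activation factor of at least 2 at 5 µM in the primary screen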
sEH inh: soluble epoxide hydrolase inhibitors, primary screen, biochemical, human sEH; recombinant human sEH enzymatic activity assay; inhibition, % at 2 µM; Bifunctional epoxide hydrolase 2 (Homo sapiens), P34913; actives 0.34% (n = 91,000); in the data active = inhibition above about 80%
Target sequence (P34913 whole entry, looked up): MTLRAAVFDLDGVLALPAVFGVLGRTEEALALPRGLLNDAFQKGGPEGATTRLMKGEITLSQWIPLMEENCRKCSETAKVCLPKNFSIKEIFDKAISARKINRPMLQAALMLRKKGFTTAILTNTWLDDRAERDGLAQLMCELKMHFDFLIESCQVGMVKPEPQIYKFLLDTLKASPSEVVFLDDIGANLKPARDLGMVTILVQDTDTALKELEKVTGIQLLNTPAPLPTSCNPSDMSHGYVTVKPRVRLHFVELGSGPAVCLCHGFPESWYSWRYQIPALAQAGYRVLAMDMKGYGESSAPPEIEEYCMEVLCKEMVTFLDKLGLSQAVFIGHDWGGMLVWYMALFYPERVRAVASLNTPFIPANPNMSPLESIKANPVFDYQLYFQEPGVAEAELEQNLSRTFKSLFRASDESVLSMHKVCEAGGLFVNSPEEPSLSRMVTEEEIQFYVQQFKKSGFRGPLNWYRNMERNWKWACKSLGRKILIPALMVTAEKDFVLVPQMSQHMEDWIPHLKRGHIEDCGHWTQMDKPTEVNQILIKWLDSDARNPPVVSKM
sEH act: soluble epoxide hydrolase activators, primary screen, biochemical, human sEH; Bifunctional epoxide hydrolase 2 (Homo sapiens), P34913; purified human sEH enzymatic activity, activator screen; activation, % at 2 µM; actives 0.04% (n = 91,000); in the data active = activation above about 37%
A number is an active result; . = inactive; / = not tested or not shown.

SMILES	CYP2C9 inhib	CYP2C9 activ	CYP2C19 inh	CYP2C19 act	sEH inh	sEH act
CC1CN(C(=O)c2ccccc2Sc2ccccc2C#N)CC(C)O1 (stereo unspecified)	.	.	.	.	.	.
NC(=O)c1cccn1Cc1ccccc1Cl	.	.	.	.	.	.
O=C1CSc2ccccc2N1Cc1ccc(F)cc1	70.5	.	68.9	.	.	.
Cc1ccnc(NS(=O)(=O)c2ccc(NS(=O)(=O)Cc3ccccc3)cc2)n1	.	.	.	.	.	.
C=CCn1c(SCC(=O)NCc2cccs2)nnc1C1CCCCC1	.	.	.	.	/	/
CN(C(=O)c1cccc(C#N)c1)c1nnc(-c2cnccn2)s1	.	.	.	.	.	.
O=C(CSc1n[nH]c(-c2ccc(Cl)cc2Cl)n1)Nc1ccccn1	71.8	.	.	.	.	.
COc1cc(NC(=S)Nc2ccc(S(=O)(=O)N3CCOCC3)cc2)cc(OC)c1OC	.	.	.	.	.	.
Cc1cc2c(N=O)c(NO)ccc2[nH]1	.	.	.	.	.	.
Cc1ccc(NCC(=O)N/N=C/c2ccc(OC(=O)c3ccco3)cc2)cc1	.	.	.	.	.	.
COc1ccc(OC)c2[nH]c(=O)c(CCNS(=O)(=O)c3ccc(Cl)cc3)cc12	84	.	.	.	.	.
Cc1cccc(C(=O)N2CCN(c3ccc([N+](=O)[O-])c(NCc4ccco4)c3)CC2)c1	78	.	78	.	.	.
CCOC(=O)CN1C=C(c2ccc3ccccc3n2)C(C[N+](=O)[O-])c2ccccc21 (stereo unspecified)	92	.	72	.	.	.
CC1CCCN(C(=O)C2CCN(CC(C)c3ccccc3)CC2)C1 (stereo unspecified)	/	/	/	/	.	.
COC(=O)c1c(NC(=O)CSc2n[nH]c(N)n2)sc(C)c1C	.	.	.	.	.	.
CC1=CCC2C(=O)N(c3ccc(Br)cc3C)C(=O)C2C1 (stereo unspecified)	60.4	.	77.8	.	.	.
O=C(NCCc1ccc(Cl)cc1)C1CCC(=O)N1Cc1ccc(F)cc1 (stereo unspecified)	66	.	73	.	.	.
Cc1ccc(-c2nnc(SCc3nc4ccccc4[nH]3)n2Cc2ccco2)cc1	.	.	.	.	.	.
O=C(Nc1ccc(Cl)cn1)C1CCCN1S(=O)(=O)c1ccc(Cl)cc1 (stereo unspecified)	73.5	.	.	.	.	.
